Results: PubChem BioAssay (Tox21)
Records with an inconclusive call do not appear. A call without a number means that no potency is given here. A number with no mark means an inactive call. Calls of active or inactive are those of the source. Calls come from the whole dose curve; as a rule, active = well fitted cell-killing curve with a large enough effect in the repeat runs; inconclusive = weak or mixed curves, or effect the other way; inactive = flat fitted curve, though single readings scatter.

Assays:
[1] = cAMP Responsive Elements (CRE) small molecule antagonists, cell-based qHTS assay: qHTS cell viability counter screen (AID 2060913); details: CRE-bla HEK293T viability, CellTiter-Glo luminescence, 5 h; series mostly up to 92.4 µM; note: nearly all actives have a fitted effect of over 40% in size
Procedure, shortened: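 CRE-bla HEK293T cells (2,000/well, 18 h) given compound plus NKH477 0.25 uM final for 3 h at 37C; viability counter-screen by CellTiter-Glo luminescence in same wells after 30 min.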

[2] = cAMP Responsive Elements (CRE) small molecule agonists, cell-based qHTS assay: qHTS cell viability counter screen (AID 2060914); details: CRE-bla HEK293T viability, CellTiter-Glo luminescence, 5 h; series mostly up to 92.4 µM; note: potency is the fitted concentration of half-maximal effect;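 note: viability read after 3 h of compound exposure; nearly all actives have a fitted effect of over 50% in size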
Procedure, shortened: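 Cells are seeded and incubated 18 h, treated with compounds in DMSO for 3 h, read for the bla reporter, then given CellTiter-Glo; luminescence is measured after 30 min at room temperature.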

## CN(C)CC[C@@H](c1ccc(Cl)cc1)c1ccccn1
[1]
  Potency: inactive
[2]
  Potency: inactive

## C[C@@H](c1ncncc1F)C(O)(Cn1cncn1)c1ccc(F)cc1F (stereo partly specified)
[1]
  Potency: inactive
[2]
  Potency: inactive

## COC(=O)CCCCC(=O)O
[1]
  Potency: inactive
[2]
  Potency: inactive

## c1ccc(C(O[C@@H]2CCCN(CCc3ccc4c(c3)OCO4)C2)c2ccccc2)cc1
[2]
  Potency: inactive

## O=S(=O)(O)CC(O)CCl (stereo unspecified)
[1]
  Potency: inactive
[2]
  Potency: inactive

## CC(C)CC=O
[1]
  Potency: inactive
[2]
  Potency: inactive

## c1ccc(CCCc2ccncc2)cc1
[1]
  Potency: inactive
[2]
  Potency: inactive

## C=CCNC(N)=S
[1]
  Potency: inactive
[2]
  Potency: inactive

## C=C(C)c1cccc(C(=C)C)c1
[1]
  Potency: inactive
[2]
  Potency: inactive

## C=C(C)C(=O)OCCOP(=O)(O)OCCOC(=O)C(=C)C
[1]
  Potency: inactive
[2]
  Potency: inactive

## COc1cc(C(C)=O)ccc1OCCCN1CCC(c2noc3cc(F)ccc23)CC1
[1]
  Potency: inactive
[2]
  Potency: inactive

## Oc1ccc(Nc2ccccc2)cc1
[2]
  Potency: inactive

## C=Cc1c(C)c2cc3[nH]c(cc4nc(cc5nc(cc1[nH]2)C(C)=C5CCC(=O)O)C(CCC(=O)O)=C4C)c(C)c3C=C
[2]
  Potency: inactive

## c1coc(Cn2cccc2)c1
[1]
  Potency: inactive
[2]
  Potency: inactive

## OCC1CC2CC1C1CCC(CO)C21 (stereo unspecified)
[1]
  Potency: inactive
[2]
  Potency: inactive

## NC(=O)N(O)[C@@H]1COc2cc(OCc3ccccc3)ccc21
[1]
  Potency: inactive
[2]
  Potency: inactive

## O=C1Nc2ccc(Cl)cc2[C@@](C#CC2CC2)(C(F)(F)F)O1
[2]
  Potency: inactive

## Cc1cc(C(C#N)c2ccc(Cl)cc2)c(Cl)cc1NC(=O)c1cc(I)cc(I)c1O (stereo unspecified)
[1]
  Potency: inactive
[2]
  Potency: inactive

## O=C(/C=C/c1ccccc1)NCCO
[1]
  Potency: inactive
[2]
  Potency: inactive

## CC(=O)Oc1ccc2c(c1)CC[C@@H]1[C@@H]2CC[C@]2(C)[C@@H](O)CC[C@@H]12
[1]
  Potency: inactive
[2]
  Potency: inactive

## CCCC(C)C(=O)OCC (stereo unspecified)
[1]
  Potency: inactive
[2]
  Potency: inactive

## N[C@@H](Cc1c[nH]c2ccccc12)C(=O)O
[1]
  Potency: inactive
[2]
  Potency: inactive

## CCCCC(=O)O[C@]1(C(=O)CO)[C@@H](C)C[C@H]2[C@@H]3CCC4=CC(=O)C=C[C@]4(C)[C@@]3(F)[C@@H](O)C[C@@]21C
[1]
  Potency: inactive
[2]
  Potency: inactive

## Cc1ccc(O)c(O)c1
[1]
  Potency: inactive
[2]
  Potency: inactive

## CC(C)(C)c1ccc(N)cc1
[2]
  Potency: inactive

## CC1Cc2ccccc2N1NC(=O)c1ccc(Cl)c(S(N)(=O)=O)c1 (stereo unspecified)
[2]
  Potency: inactive

## CC(C)COC(=O)CCCCC(=O)OCC(C)C
[2]
  Potency: inactive

## CCCN(CCC)S(=O)(=O)c1ccc(C(=O)O)cc1
[2]
  Potency: inactive

## CCCCOC(=O)c1ccc(N)cc1
[1]
  Potency: inactive
[2]
  Potency: inactive

## CCC[C@@H]1C[C@@H](C(=O)N[C@@H]([C@H]2O[C@H](SC)[C@H](O)[C@@H](O)[C@H]2O)[C@@H](C)O)N(C)C1
[2]
  Potency: inactive

## Nc1cc([N+](=O)[O-])ccc1Cl
[1]
  Potency: inactive
[2]
  Potency: inactive

## CN(C)c1ccc(C(c2ccccc2)c2ccc(N(C)C)cc2)cc1
[1]
  Potency: inactive
[2]
  Potency: inactive

## Cl/C(=C\n1cncn1)c1ccc(Cl)cc1Cl
[2]
  Potency: inactive

## CCCCC1CCCCC(=O)O1 (stereo unspecified)
[1]
  Potency: inactive
[2]
  Potency: inactive

## Cc1ccc(C)cc1
[1]
  Potency: inactive
[2]
  Potency: inactive

## CN(C)c1ccc(C=O)cc1
[1]
  Potency: inactive
[2]
  Potency: inactive

## Cc1cccc(C)c1NC(=O)C(C)N (stereo unspecified)
[2]
  Potency: inactive

## CCN(CC)S(=O)(=O)c1ccc(C(=O)O)cc1
[2]
  Potency: inactive

## CCCC1O[C@@H]2C[C@H]3[C@@H]4CCC5=CC(=O)C=C[C@]5(C)[C@H]4[C@@H](O)C[C@]3(C)[C@]2(C(=O)CO)O1 (stereo partly specified)
[2]
  Potency: inactive

## COc1ccccc1OCC(O)CN1CCN(CC(=O)Nc2c(C)cccc2C)CC1 (stereo unspecified)
[2]
  Potency: inactive

## COC(=O)C1CC(=O)C(C(=O)OC)CC1=O (stereo unspecified)
[2]
  activity change, negative = cytotoxicity: -4.18% [at 8.39 µM]

## c1csc(SSc2cccs2)c1
[2]
  Potency: inactive

## NC(Cc1c[nH]c2ccccc12)C(=O)O (stereo unspecified)
[2]
  Potency: inactive

## CC/C=C\CCOC(=O)CCCCC
[2]
  Potency: inactive

## Cc1cc(-c2ccc(N=Nc3cc(S(=O)(=O)O)c4ccccc4c3N)c(C)c2)ccc1N=Nc1cc(S(=O)(=O)O)c2ccccc2c1N
[2]
  Potency: inactive

## CC(CC(C)(C)C)CC(C)(C)CC(C)(C)C (stereo unspecified)
[2]
  Potency: inactive

## CNCC(O)c1ccc(O)c(O)c1 (stereo unspecified)
[2]
  Potency: inactive

## O=C(O)Cc1csc(-c2ccc(Cl)cc2)n1
[2]
  Potency: inactive

## CCCn1cnc2c1c(=O)n(CCCCC(C)=O)c(=O)n2C
[2]
  Potency: inactive

## NC(=O)N/N=C/c1ccc([N+](=O)[O-])o1
[2]
  Potency: inactive

## Cc1ccc(-c2cc(C(F)(F)F)nn2-c2ccc(S(N)(=O)=O)cc2)cc1
[2]
  Potency: inactive

## COc1ccccc1OCC(O)COC(N)=O (stereo unspecified)
[2]
  Potency: inactive

## CCOC(=O)C(F)(F)F
[2]
  Potency: inactive

## Cc1cc2c(cc1C(F)(F)F)N(C(=O)Nc1ccc(Oc3cccnc3C)nc1)CC2
[2]
  Potency: inactive

## Cc1cc2c(C(C)C)c(O)c(O)c(C=O)c2c(O)c1-c1c(C)cc2c(C(C)C)c(O)c(O)c(C=O)c2c1O
[2]
  Potency: 26.6 µM (active)

## Cc1c(C(=O)O)c(O)cc2c1C(=O)c1c(O)c([C@@H]3O[C@H](CO)[C@@H](O)[C@H](O)[C@H]3O)c(O)c(O)c1C2=O
[2]
  Potency: inactive

## O=C(O)Cc1cc(I)c(Oc2cc(I)c(O)c(I)c2)c(I)c1
[2]
  Potency: inactive

## CCC/C=C/C=O
[2]
  Potency: inactive

## CCCCCCCCCCCCCCOS(=O)(=O)O
[2]
  Potency: inactive

## CCCCCCC#CC(=O)OC
[2]
  Potency: inactive

## CCCCCC#CC(=O)OC
[2]
  Potency: inactive

## CC(C)(C)CC(C)(C)c1ccc(OCCO)cc1
[2]
  Potency: inactive

## CC(C)Oc1ccc2c(=O)c(-c3ccccc3)coc2c1
[2]
  Potency: inactive

## O=C(O)Cc1c(Cl)ccc(Cl)c1Cl
[2]
  Potency: inactive

## CCCCN1C(=O)c2ccccc2C1=O
[2]
  Potency: inactive

## CCOCCOCCOCC
[2]
  Potency: inactive

## O=C1Nc2ccccc2C1(c1ccc(O)cc1)c1ccc(O)cc1
[2]
  Potency: inactive

## CCCCCCC/C=C/C=O
[2]
  Potency: inactive

## CC(C)N=C=NC(C)C
[2]
  Potency: inactive

## O=[N+]([O-])c1ccc(O)cc1C(F)(F)F
[2]
  Potency: inactive

## CCCCCCCCCCCCCc1ccccc1
[2]
  Potency: inactive

## CC(CCc1ccc(O)cc1)NCCc1ccc(O)c(O)c1 (stereo unspecified)
[2]
  Potency: inactive

## CC(NCCC(c1ccccc1)c1ccccc1)c1ccccc1 (stereo unspecified)
[2]
  Potency: inactive

## CCCCC(CC)COC(=O)/C=C/c1ccc(OC)cc1 (stereo unspecified)
[2]
  Potency: inactive

## CCOC(=O)Oc1ccc(CCNC(=O)[C@H](CCSC)NC(C)=O)cc1OC(=O)OCC
[2]
  Potency: inactive

## Nc1ccc2c(O)cc(S(=O)(=O)O)cc2c1
[2]
  Potency: inactive

## CCCCCCCC/C=C\CCCCCCCC(=O)OCCO
[2]
  Potency: inactive

## [Cl][Sc]([Cl])[Cl]
[2]
  Potency: inactive

## Clc1cccnc1
[2]
  Potency: inactive

## O=C(O)CCCC[C@@H]1SC[C@@H]2NC(=O)N[C@@H]21
[2]
  Potency: inactive

## CCCC[P+](CCCC)(CCCC)CCCC
[2]
  Potency: inactive

## C/C(=C\C(C)CC(C)CC(C)C)C1CC(=O)OC1=O (stereo unspecified)
[2]
  Potency: inactive

## O=C(O)Cc1ccc(CCNS(=O)(=O)c2ccc(Cl)cc2)cc1
[2]
  Potency: inactive

## c1ccc2cnccc2c1
[2]
  Potency: inactive

## C[C@@H](O[C@H]1OCCN(Cc2n[nH]c(=O)[nH]2)[C@H]1c1ccc(F)cc1)c1cc(C(F)(F)F)cc(C(F)(F)F)c1
[2]
  Potency: inactive

## Cc1nccn1-c1ccc(Sc2cccc(C3(C(N)=O)CCOCC3)c2)cc1
[2]
  Potency: inactive

## CC(=O)OC/C=C(\C)CCC=C(C)C
[2]
  Potency: inactive

## CC(=O)OC(C)OC(C)=O
[2]
  Potency: inactive

## CC1(C)OC[C@@H](COC(=O)CCc2ccc(OC[C@@H](O)CNCCNC(=O)N3CCOCC3)cc2)O1
[2]
  Potency: inactive

## Nc1ncnc2c1ncn2[C@@H]1O[C@H](CO)[C@@H](O)[C@H]1O
[2]
  Potency: inactive

## Cc1ccc(C(C)(C)O)cc1
[2]
  Potency: inactive

## CCc1ncc(C)[nH]1
[2]
  Potency: inactive

## Cc1oc2c(NC(=O)c3c(Cl)cccc3Cl)cccc2c1C(C)(C)O
[2]
  Potency: inactive

## CSc1ccc(/C=C2/C(C)=C(CC(=O)O)c3cc(F)ccc32)cc1
[2]
  Potency: inactive

## O=C(N[C@@H](c1ccccc1)[C@@H]1CCCCN1)c1cccc(C(F)(F)F)c1Cl
[2]
  Potency: inactive

## O=C1CCCCCCCCCCC1
[2]
  Potency: inactive

## CCOC(=O)COc1ccc2c(c1)CC(NCC(O)c1cccc(Cl)c1)CC2 (stereo unspecified)
[2]
  Potency: inactive

## Cc1c(N=C=O)cccc1N=C=O
[2]
  Potency: inactive

## O=C(O[C@@H]1Cc2c(O)cc(O)cc2O[C@@H]1c1cc(O)c(O)c(O)c1)c1cc(O)c(O)c(O)c1
[2]
  Potency: inactive

## CC(C)(CCC(=O)O)C(=O)O
[2]
  Potency: inactive

## CCOC(=O)C(C)(C)C
[2]
  Potency: inactive

## O=C1CCCCCCCCCCCC(=O)OCCO1
[2]
  Potency: inactive

## COC(=O)C1=C(C)NC(C)=C(C(=O)OCCCN2CCC(c3ccccc3)(c3ccccc3)CC2)C1c1cccc([N+](=O)[O-])c1 (stereo unspecified)
[2]
  Potency: inactive

## C=CC[N+](C)(C)CC=C
[2]
  Potency: inactive

## CN[C@H]1CC[C@@H](c2ccc(Cl)c(Cl)c2)c2ccccc21
[2]
  Potency: inactive

## C=C(C)C(=O)OCCOC(=O)C(=C)C
[2]
  Potency: inactive

## NC(=O)N[C@@H](CCC(=O)O)C(=O)O
[2]
  Potency: inactive

## CC/C(=C(\c1ccccc1)c1ccc(OCCN(C)C)cc1)c1ccccc1
[2]
  Potency: inactive

## Cc1cccc(Nc2ccccc2)c1
[2]
  Potency: inactive

## C[N+](C)(C)CCOC(=O)CCC(=O)OCC[N+](C)(C)C
[2]
  Potency: inactive

## C1COC1
[2]
  Potency: inactive

## CCCCCCCCN
[2]
  Potency: inactive

## CO[Si](CCCn1c(=O)n(CCC[Si](OC)(OC)OC)c(=O)n(CCC[Si](OC)(OC)OC)c1=O)(OC)OC
[2]
  Potency: inactive

## O=C1CCCN1CCO
[2]
  Potency: inactive

## C=C(C)C(=O)OCC(CC)(COC(=O)C(=C)C)COC(=O)C(=C)C
[2]
  Potency: inactive

## CC(C)CC(C)CC(O)CC(C)C (stereo unspecified)
[2]
  Potency: inactive

## O=C(Nc1ccccc1)Nc1ccccc1
[2]
  Potency: inactive

## O=P(O)(O)OCC(O)CO (stereo unspecified)
[2]
  Potency: inactive

## C/C=C/C(=O)OCC(C)C
[2]
  Potency: inactive

## O=CC=C(c1ccccc1)c1ccccc1
[2]
  Potency: inactive
